{"source": "PubChem BioAssay (NCI)", "note": "About 83,000 compounds went through this panel and 20% of them were active in at least one assay; those are over-represented in the sample as a whole.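 Note: values are percent growth. 100 is the growth of untreated cells, values between 100 and 0 indicate rising inhibition; between -100 and 0 indicates cell death.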 Values without a mark were called inactive. Calls of active or inactive are those of the source."}
{"tested_on": "A549/ATCC NSCLC", "test": "NCI-60 one-dose screen, 48 h (100 = growth as untreated, 0 = no growth, -100 = all killed)", "details": "10 µM unless noted", "description": "Growth inhibition of the A549/ATCC human Non-Small Cell Lung tumor cell line is measured as a screen for anti-cancer activity. Cells are grown in 96 well plates and exposed to the test compound for 48 hours. Compounds are tested at a single concentration, which is 10^-5 M for most compounds. The reported endpoint is percent growth (GI% or GIPRCNT), where numbers from 0 - 100% represent growth inhibition, and numbers from -100% - 0 represent cell death. For example, a value of 40 represents 60% growth inhibition. A value of 0 means no net growth occurred over the course of the experiment. A value of -40 indicates 40% of cells at the beginning of the experiment died by the end of the experiment. A value of -100 means all cells are dead at the end of the experiment.\nNCI-60 Human Tumor Cell Lines Screen was performed using the standard one-dose NCI protocol, which is described in more detail at https://dtp.cancer.gov/discovery_development/nci-60/default.htm.\nCompounds with GIPRCNT values below 10 were considered active. Activity score was based on GIPRCNT using the following formula: […]\nScore is 0 for GIPRCNT values of 100 or above, 50 for GIPRCNT values of 0, and 100 for GIPRCNT values of -100."}
{"smiles": "CCCCNC(=O)Oc1ccc2c(=O)c3sc4c(=O)c5ccccc5c(=O)c4c3c(=O)c2c1", "growth": "-61.8% (active)"}
{"smiles": "CCOC(=O)c1c2ncccc2n2c(=O)n(-c3ccccc3C)nnc12", "growth": "102%"}
{"smiles": "Cc1ccc(Nc2ccc(Nc3ccc(C)cc3)c3c2C(=O)c2cccc(O)c2C3=O)cc1", "growth": "103%"}
{"smiles": "Cc1ccc(/C=C/c2c(C(=O)/C=C/c3ccc(Cl)cc3)c(C)nc3ccccc23)cc1", "growth": "78.8%"}
{"smiles": "N#C/C(=C\\c1ccc(Br)cc1)n1nnc2cc(F)c(F)cc21", "growth": "41.5%"}
{"smiles": "COC(=O)[C@]12CC[C@@H](C)[C@H](C)[C@@H]1C1=CC[C@@H]3[C@@]4(C)C(C=O)=C[C@@](C)(COS(C)(=O)=O)[C@@H]4C(=O)C[C@@]3(C)[C@]1(C)CC2", "growth": "27.6%"}
{"smiles": "N=C1C(c2nc(-c3ccc(Br)cc3)cs2)=C(O)CN1CC1CCCO1", "note": "(stereo not given)", "growth": "75.2%"}
{"smiles": "COc1cc2nc(Cl)nc(Nc3ccc(S(=O)(=O)Nc4nccs4)cc3)c2cc1OC", "growth": "102%"}
{"smiles": "O=c1c2cc(F)ccc2sc2c(NCCN3CCCCC3)nc3ccccc3c12", "growth": "59.1%"}
{"smiles": "COc1cc(/C=N/NC(=O)Cn2c(C(C)C)nc3ccccc32)ccc1O", "growth": "105%"}
{"smiles": "COc1cccc(-c2nn(-c3ccccc3)cc2-c2ccnc(NCCCNC(=O)c3ccccc3)c2)c1", "growth": "30.7%"}
{"smiles": "Cn1c(=O)c2c(nc(Cl)n2CCl)n(C)c1=O", "growth": "106%"}
{"smiles": "Clc1cccc(Cl)c1C(Nc1nc2ccccc2s1)Nc1nc2ccccc2s1", "growth": "106%"}
{"smiles": "COc1ccc(-c2cc(-c3cc(OC)c(OC)c(OC)c3)c(C#N)c(N3CCOCC3)n2)cc1O", "growth": "65.8%"}
{"smiles": "Cc1occc1-c1n[nH]c(=S)n1N1C(=O)CSC1=S", "growth": "103%"}
{"smiles": "O=c1oc2ccccc2c(Cl)c1Cl", "growth": "89.6%"}
{"smiles": "CCN(CC)CCn1nc2c3c(cccc3c1=O)-c1ccccc1-2", "growth": "1.36% (active)"}
{"smiles": "CN(C)c1ccc(-c2ccc3[nH]c(=O)nc(-c4ccccc4)c3c2)cn1", "growth": "58.3%"}
{"smiles": "CCCCCCCCCOc1c(OC)cc(C2CC(=O)Nc3c2c(C)nn3-c2nc3ccccc3[nH]2)cc1OC", "note": "(stereo not given)", "growth": "-56% (active)"}
{"smiles": "CCCCCCCCn1ccc2cc(NC(=O)Cn3cc(CN4CCCC4)nn3)ccc21", "growth": "40.2%"}
{"smiles": "CC(C)CC(NC(=O)CN(Cc1ccccc1)S(C)(=O)=O)C(=O)O", "note": "(stereo not given)", "growth": "96.5%"}
{"smiles": "N#Cc1c(-c2cccc(Cl)c2)cc(-c2cccc(Cl)c2)[nH]c1=O", "growth": "61.9%"}
{"smiles": "N#Cc1c(N)nc2c(C#N)c(NC(=O)c3ccccc3)nn2c1-c1ccccc1", "growth": "92.6%"}
{"smiles": "Cc1cc(C)c2c(-c3nnc(N)s3)cc(=O)oc2c1", "growth": "104%"}
{"smiles": "COc1ccc(-c2nc(SCCC(C)C)nc(N/N=C\\c3ccccc3O)c2C#N)cc1", "growth": "78.2%"}
{"smiles": "O=c1c2c3c(sc2n2c(-c4cn(-c5ccccc5)nc4-c4ccc(Cl)cc4)nnc2n1Cc1ccccc1)CCCC3", "growth": "105%"}
{"smiles": "COc1ccc2c(c1)C(=O)/C(=C/c1ccc(OCC(=O)Nc3nccs3)cc1)O2", "growth": "84.9%"}
{"smiles": "COC(=O)[C@]12CC[C@@H](C)[C@H](C)[C@@H]1C1=CC[C@@H]3[C@@]4(C)C(C=O)=C[C@@](C)(COC(=O)c5ccco5)C4=CC[C@@]3(C)[C@]1(C)CC2", "growth": "8.76% (active)"}
{"smiles": "COc1ccc(-c2csc(C3=C(O)CN(C(C)C)C3=N)n2)cc1OC", "growth": "88.7%"}
{"smiles": "C[C@H]1[C@H]2[C@H]3CC[C@@H]4[C@@]5(C)C/C(=C/c6ccco6)C(=O)C(C)(C)[C@@H]5CC[C@@]4(C)[C@]3(C)CC[C@]23CO[C@]1(C)[C@@H](C(=O)/C=C\\c1ccco1)C3", "growth": "88.3%"}
{"smiles": "CC(C)(C)C(CCc1ccc(Cl)cc1)N1CCN(C2CCCCC2)CC1", "note": "(stereo not given)", "growth": "24.9%"}
{"smiles": "CCN1C(=O)N(CC)C2Nn3c(s/c(=C4\\C(=O)N(C)c5ccccc54)c3=O)=NC21", "note": "(stereo not given)", "growth": "49.3%"}
{"smiles": "COc1cc(/C=N/n2c(CN3CCOCC3)nc3ccccc3c2=O)cc(OC)c1OC", "growth": "92.3%"}
{"smiles": "CN(C)CC1=NC2SC=C(c3ccccc3)C2C(=O)N1CC#N", "note": "(stereo not given)", "growth": "96.3%"}
{"smiles": "NC(=S)Nc1cccc(O)c1", "growth": "99.8%"}
{"smiles": "COc1cccc(-c2nc3sccn3c2-c2ccnc(NCCNS(=O)(=O)c3cccc(F)c3)c2)c1", "growth": "27.2%"}
{"smiles": "O=S(=O)(NCCCNc1cc(-c2c(-c3cccc(O)c3)nc3sccn23)ccn1)c1cccc(Cl)c1", "growth": "66.5%"}
{"smiles": "CCCCCCCC/C=C\\CCCCCCCCOc1ccccc1CC(=O)NCC[N+](C)(C)C", "growth": "71.4%"}
{"smiles": "COc1ccc(-c2cc(-c3cc(OC)ccc3OC)nc(SCC(=O)c3ccccc3)c2C#N)cc1", "growth": "92.7%"}
{"smiles": "O=[N+]([O-])c1ccc(N2c3ccncc3Sc3ccncc32)cc1", "growth": "110%"}
